About 83,000 compounds went through this panel and 20% of them were active in at least one assay; those are over-represented in the sample as a whole.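 The test compound was applied at a single concentration to cells in 96-well plates for 48 hours, and percent growth was recorded.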 Calls of active or inactive are those of the source. How the source made its calls: active means growth percent below 10; inactive means the rest.
Legend:
Assay in all cases: NCI-60 one-dose screen, 48 h (100 = growth as untreated, 0 = no growth, -100 = all killed)
[1] = system: EKVX NSCLC; conditions: 10 µM unless noted
[2] = system: SN12C renal; conditions: 10 µM unless noted
[3] = system: UO-31 renal; conditions: 10 µM unless noted
[4] = system: TK-10 renal; conditions: 10 µM unless noted
[5] = system: CAKI-1 renal; conditions: 10 µM unless noted
[6] = system: A498 renal; conditions: 10 µM unless noted
[7] = system: MOLT-4 leukemia; conditions: 10 µM unless noted
[8] = system: SR leukemia; conditions: 10 µM unless noted
[9] = system: RPMI-8226 leukemia; conditions: 10 µM
[10] = system: OVCAR-8 ovarian; conditions: 10 µM unless noted
[11] = system: OVCAR-5 ovarian; conditions: 10 µM unless noted
[12] = system: OVCAR-4 ovarian; conditions: 10 µM unless noted
[13] = system: SK-OV-3 ovarian; conditions: 10 µM
[14] = system: IGROV1 ovarian; conditions: 10 µM unless noted
[15] = system: OVCAR-3 ovarian; conditions: 10 µM unless noted
[16] = system: HS 578T breast; conditions: 10 µM unless noted
[17] = system: NCI/ADR-RES ovarian; conditions: 10 µM unless noted
[18] = system: ACHN renal; conditions: 10 µM unless noted
[19] = system: CCRF-CEM leukemia; conditions: 10 µM unless noted

Measured: growth

CC(C)OC1=C(Cl)C(=O)c2ccccc2C1=O
inactive: [1] 103% | [2] 90.5% | [3] 76.7% | [4] 110% | [5] 106% | [6] 112% | [7] 39.8% | [9] 24.5% | [10] 75.9% | [11] 101% | [12] 71.9% | [13] 103% | [14] 99.1% | [15] 78% | [16] 81.5% | [17] 87.2%
active: [8] 9.89%

COc1ccccc1-n1c(SCc2cc(OC)c(OC)c(OC)c2)nc2ccc(Cl)cc2c1=O
active: [6] 5.01% | [15] 0.54%
inactive: [2] 70.3% | [3] 42.6% | [18] 44.2% | [5] 42.6% | [7] 15.4% | [8] 16.1% | [9] 17.4% | [10] 55.3% | [11] 53.3% | [12] 63% | [13] 59.5% | [14] 47.7% | [16] 39.6% | [17] 20.2%

O=c1nc(NO)[nH]c(=O)n1Cc1ccc(F)cc1
inactive: [2] 107% | [3] 84.2% | [18] 101% | [5] 111% | [6] 128% | [19] 105% | [7] 103% | [8] 103% | [9] 105% | [10] 109% | [11] 104% | [12] 91.5% | [13] 105% | [14] 97.3% | [15] 112% | [16] 112% | [17] 107%

Nc1c(Br)cc(Br)cc1-c1n[nH]c(=O)[nH]c1=O
inactive: [2] 109% | [3] 74.3% | [18] 91.9% | [5] 86.4% | [6] 91.7% | [7] 65.8% | [9] 99.6% | [10] 105% | [11] 97.2% | [12] 98.5% | [13] 93.4% | [14] 105% | [15] 113% | [16] 78.3% | [17] 103%
active: [8] 7.84%

CON=C1C[C@]2(C[C@@H]3C[C@@H](C/C=C(\C)C[C@@H](C)/C=C/C=C4\CO[C@@H]5[C@H](O)C(C)=C[C@@H](C(=O)O3)[C@]45O)O2)O[C@H](/C(C)=C/C(C)C)[C@H]1C
active: [7] -20.4% | [8] -39.5% | [15] 1.95%
inactive: [1] 20% | [2] 55% | [3] 24% | [4] 81.9% | [5] 44.8% | [6] 38.3% | [19] 38.2% | [9] 43.7% | [10] 66.4% | [11] 70.1% | [12] 57.2% | [13] 95.2% | [14] 28.1% | [16] 60.2%

O=c1[nH]c(=S)[nH]c(=O)n1Cc1cccc2ccccc12
inactive: [2] 101% | [3] 93% | [18] 97.7% | [6] 85.4% | [19] 105% | [7] 99.7% | [8] 102% | [10] 99.7% | [11] 107% | [12] 93.4% | [13] 102% | [14] 115% | [15] 113% | [16] 102%

Cc1ccc(C(=O)O[C@H](C(=O)O)[C@H](OC(=O)c2ccc(C)cc2)C(=O)O)cc1
inactive: [3] 85.1% | [8] 87.5%

O=c1[nH]c(-c2ccccn2)nc2sc3c(c12)CCCCCC3
inactive: [2] 50.5% | [3] 31.8% | [18] 37.5% | [5] 28.1% | [19] 32.6% | [7] 18.8% | [8] 22.1% | [10] 29.9% | [11] 58.6% | [12] 28% | [13] 45.2% | [14] 42.4% | [15] 54.7% | [16] 69.9% | [17] 24.6%
